According to PubChem BioAssay (NCI):
This is part of a sample that, as a whole, favours compounds with a hit. Of some 83,000 tested, about 20% had one in any assay.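 Percent growth is the endpoint: 0 to 100 indicates growth inhibition (40 means 60% inhibition), 0 means no net growth, and negative values indicate cell death.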 Unmarked numbers belong to inactive results. Activity calls are given as the source filed them. The calls were made as follows: active = growth percent below 10; inactive = the rest.

Tests used:
Assay in all cases: NCI-60 one-dose screen, 48 h (100 = growth as untreated, 0 = no growth, -100 = all killed)
Conditions in all cases: 10 µM unless noted
SR leukemia = tested on: SR leukemia
OVCAR-8 ovarian = tested on: OVCAR-8 ovarian
OVCAR-5 ovarian = tested on: OVCAR-5 ovarian
OVCAR-4 ovarian = tested on: OVCAR-4 ovarian
SK-OV-3 ovarian = tested on: SK-OV-3 ovarian
IGROV1 ovarian = tested on: IGROV1 ovarian
OVCAR-3 ovarian = tested on: OVCAR-3 ovarian
HS 578T breast = tested on: HS 578T breast
NCI/ADR-RES ovarian = tested on: NCI/ADR-RES ovarian
T-47D breast = tested on: T-47D breast
BT-549 breast = tested on: BT-549 breast
MDA-MB-435 melanoma = tested on: MDA-MB-435 melanoma
SW-620 colon = tested on: SW-620 colon
MCF7 breast = tested on: MCF7 breast
HCT-116 colon = tested on: HCT-116 colon
HCC-2998 colon = tested on: HCC-2998 colon
KM12 colon = tested on: KM12 colon

O=[N+]([O-])c1ccc(N/N=C/c2ccccc2O)nc1 was tested, and the growth (SR leukemia) was 14.8%, the growth (OVCAR-8 ovarian) was 24.3% and the growth (OVCAR-5 ovarian) was 60.9%. The growth (OVCAR-4 ovarian) was 39.3%, the growth (SK-OV-3 ovarian) was 32.7% and the growth (IGROV1 ovarian) was 18.6%. The growth (OVCAR-3 ovarian) was 69.1%, the growth (HS 578T breast) was 79.7% and the growth (NCI/ADR-RES ovarian) was 21.3%. The growth (T-47D breast) was 24%, the growth (BT-549 breast) was 47.8% and the growth (MDA-MB-435 melanoma) was 46.8%. The growth (SW-620 colon) was 52.6%, the growth (MCF7 breast) was 16.8% and the growth (HCT-116 colon) was 22.3%. It also gave a growth (HCC-2998 colon) of 14.7% and a growth (KM12 colon) of 27%.

Compound CCCCc1nc(Cl)c(C2CC(c3ccc(S(N)(=O)=O)cc3)=NN2c2ccc(C#N)cc2)[nH]1 (stereo not drawn) has a growth (SR leukemia) of 80.5%, a growth (OVCAR-8 ovarian) of 83.2% and a growth (OVCAR-5 ovarian) of 88.5%. For the same compound, the growth (OVCAR-4 ovarian) was 98.2%, the growth (SK-OV-3 ovarian) was 96.4% and the growth (IGROV1 ovarian) was 93%. For the same compound, the growth (OVCAR-3 ovarian) was 92.5%, the growth (HS 578T breast) was 79.4% and the growth (NCI/ADR-RES ovarian) was 107%. The growth (T-47D breast) was 68.7%, the growth (BT-549 breast) was 80.6% and the growth (MDA-MB-435 melanoma) was 93.9%. For the same compound, the growth (SW-620 colon) was 91.8%, the growth (MCF7 breast) was 76.1% and the growth (HCT-116 colon) was 85.8%. For the same compound, the growth (HCC-2998 colon) was 109% and the growth (KM12 colon) was 99.8%.

C=C(C)[C@@H]1CC[C@]2(C(=O)O)CC[C@]3(C)[C@H](CC[C@@H]4[C@@]5(C)C[C@@H](CC#Cc6ccc(C(C)=O)s6)[C@H](O)C(C)(C)[C@@H]5CC[C@]43C)[C@@H]12 gave a growth (SR leukemia) of 78.3%, a growth (OVCAR-8 ovarian) of 38.4% and a growth (OVCAR-5 ovarian) of 98%. It also gave a growth (OVCAR-4 ovarian) of 33.6%, a growth (SK-OV-3 ovarian) of 27.7% and a growth (IGROV1 ovarian) of 89.1%. It also gave a growth (OVCAR-3 ovarian) of 58.4%, a growth (HS 578T breast) of 73.1% and a growth (NCI/ADR-RES ovarian) of 76.3%. For the same compound, the growth (T-47D breast) was 51.5%, the growth (BT-549 breast) was 53.1% and the growth (MDA-MB-435 melanoma) was 81.5%. The growth (SW-620 colon) was 59.8%, the growth (MCF7 breast) was 55% and the growth (HCT-116 colon) was 26%. For the same compound, the growth (HCC-2998 colon) was 62.9% and the growth (KM12 colon) was 18.1%.

In the case of CCN(CCC#N)c1ccccc1, the growth (SR leukemia) is reported as 96.4%, the growth (OVCAR-8 ovarian) is reported as 103% and the growth (OVCAR-5 ovarian) is reported as 102%. It also gave a growth (OVCAR-4 ovarian) of 100%, a growth (SK-OV-3 ovarian) of 114% and a growth (IGROV1 ovarian) of 115%. The growth (OVCAR-3 ovarian) was 113%, the growth (HS 578T breast) was 91.8% and the growth (NCI/ADR-RES ovarian) was 105%. For the same compound, the growth (T-47D breast) was 101%, the growth (BT-549 breast) was 110% and the growth (MDA-MB-435 melanoma) was 109%. It also gave a growth (SW-620 colon) of 101%, a growth (MCF7 breast) of 105% and a growth (HCT-116 colon) of 105%. It also gave a growth (HCC-2998 colon) of 109% and a growth (KM12 colon) of 114%.

OCCN(CCO)c1ccc2ccccc2c1 showed a growth (SR leukemia) of 104%, a growth (OVCAR-8 ovarian) of 104% and a growth (OVCAR-5 ovarian) of 98.8%. It also gave a growth (OVCAR-4 ovarian) of 104%, a growth (SK-OV-3 ovarian) of 98.3% and a growth (IGROV1 ovarian) of 93.7%. For the same compound, the growth (OVCAR-3 ovarian) was 103%, the growth (HS 578T breast) was 105% and the growth (NCI/ADR-RES ovarian) was 98.7%. For the same compound, the growth (T-47D breast) was 96.6%, the growth (BT-549 breast) was 101% and the growth (MDA-MB-435 melanoma) was 104%. The growth (SW-620 colon) was 105%, the growth (MCF7 breast) was 93.3% and the growth (HCT-116 colon) was 89.3%. It also gave a growth (HCC-2998 colon) of 108% and a growth (KM12 colon) of 99.9%.

COc1cccc(NC(=O)OC(C)C)c1 showed a growth (SR leukemia) of 92.4%, a growth (OVCAR-8 ovarian) of 106% and a growth (OVCAR-5 ovarian) of 96.4%. For the same compound, the growth (OVCAR-4 ovarian) was 93.1%, the growth (SK-OV-3 ovarian) was 104% and the growth (IGROV1 ovarian) was 99.7%. For the same compound, the growth (OVCAR-3 ovarian) was 121%, the growth (HS 578T breast) was 99% and the growth (NCI/ADR-RES ovarian) was 98.4%. For the same compound, the growth (T-47D breast) was 93.8%, the growth (BT-549 breast) was 103% and the growth (MDA-MB-435 melanoma) was 92.8%. It also gave a growth (SW-620 colon) of 96.6%, a growth (MCF7 breast) of 102% and a growth (HCT-116 colon) of 101%. The growth (HCC-2998 colon) was 96.7% and the growth (KM12 colon) was 103%.

Compound Cc1c2c(cc3c1[nH]c1ccccc13)C=NCC2 has a growth (SR leukemia) of 64.1%, a growth (OVCAR-8 ovarian) of 94.1% and a growth (OVCAR-5 ovarian) of 98.3%. It also gave a growth (OVCAR-4 ovarian) of 94%, a growth (SK-OV-3 ovarian) of 96.5% and a growth (IGROV1 ovarian) of 105%. The growth (OVCAR-3 ovarian) was 101%, the growth (HS 578T breast) was 99.1% and the growth (NCI/ADR-RES ovarian) was 85.6%. For the same compound, the growth (T-47D breast) was 73.7%, the growth (BT-549 breast) was 79.6% and the growth (MDA-MB-435 melanoma) was 94.9%. It also gave a growth (SW-620 colon) of 97%, a growth (MCF7 breast) of 60.8% and a growth (HCT-116 colon) of 71.1%. It also gave a growth (HCC-2998 colon) of 96.8% and a growth (KM12 colon) of 87%.

For COc1ccc2c(c1)N(Cc1ccc(Cl)cc1)CCC2N1CCCC1=O (stereo not drawn), the growth (SR leukemia) was 34.2%, the growth (OVCAR-8 ovarian) was 50% and the growth (OVCAR-5 ovarian) was 66%. The growth (OVCAR-4 ovarian) was 34%, the growth (SK-OV-3 ovarian) was 43.4% and the growth (IGROV1 ovarian) was 13.2%. For the same compound, the growth (OVCAR-3 ovarian) was 43.8%, the growth (HS 578T breast) was 10.7% and the growth (NCI/ADR-RES ovarian) was 53.3%. It also gave a growth (T-47D breast) of 31.5%, a growth (BT-549 breast) of 16.1% and a growth (MDA-MB-435 melanoma) of 46.2%. The growth (SW-620 colon) was 72.1%, the growth (MCF7 breast) was 35.5% and the growth (HCT-116 colon) was 55.1%. The growth (HCC-2998 colon) was 49.7% and the growth (KM12 colon) was 50.4%.

C=C1C[C@@]2(C)C(CC[C@]3(C)C2CC=C2C4CC(C)(C)C[C@@H](OC(=O)/C(C)=C\C)[C@]4(C(=O)O)CC[C@]23C)C(C)(C)C1=O (stereo partly drawn) was tested, and the growth (SR leukemia) was -0.663% (active), the growth (OVCAR-8 ovarian) was 15% and the growth (OVCAR-5 ovarian) was 7.88% (active). For the same compound, the growth (OVCAR-4 ovarian) was 39.4%, the growth (SK-OV-3 ovarian) was 86.2% and the growth (IGROV1 ovarian) was 1.07% (active). The growth (OVCAR-3 ovarian) was -16.8% (active), the growth (HS 578T breast) was 51.3% and the growth (NCI/ADR-RES ovarian) was 9.03% (active). The growth (T-47D breast) was -11.3% (active), the growth (BT-549 breast) was -19.7% (active) and the growth (MDA-MB-435 melanoma) was -12.4% (active). For the same compound, the growth (SW-620 colon) was -29.1% (active), the growth (MCF7 breast) was 8.17% (active) and the growth (HCT-116 colon) was -78.5% (active). For the same compound, the growth (HCC-2998 colon) was -79.9% (active) and the growth (KM12 colon) was 3.05% (active).
